# From PubChem BioAssay (NCI)
# About 79,000 compounds went through this panel and 15% of them were active in at least one assay; those are over-represented in the sample as a whole. Unmarked numbers belong to inactive results. Calls of active or inactive are those of the source. Cut-off read from the data, not from the text of the source: active = growth inhibition above about 70%; inactive = the rest.
# Experiment: NCI Yeast Anticancer Drug Screen. Data for the sgs1 mgt1 strain (AID 161);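 note: 0% = growth of cultures given vehicle only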
# Details: S. cerevisiae sgs1 mgt1 strain, at 50.0 µM, hits give high values
# Procedure, shortened: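 Percent growth inhibition was derived by comparing compound-exposed mutant yeast with vehicle-exposed cultures. The strain carries alterations in DNA damage repair.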
row,SMILES,growth inhibition
1,CC(=O)C1SCC[S+]1C (stereo not given),-10.6%
2,C=CS(=O)(=O)c1ccc(NC(=O)Nc2ccc(Cl)cc2)cc1,-8.8%
3,Cc1ccc(C(=O)C2CC2c2ccccc2)cc1 (stereo not given),-13.7%
4,O=C1NCC2Cc3ccccc3C(c3ccccc3)=C12 (stereo not given),5.6%
5,OCCOc1ccc(Cl)cc1Cl,-18.2%
6,Nn1c(=S)[nH]nc(/C=C/c2ccc3c(c2)OCO3)c1=O,3.8%
7,CCCS(=O)(=O)CCC(=O)c1cccs1,-8.4%
8,COC(=O)C(=C/c1ccc(OC)cc1)/C(C(=O)O)=C(/C)c1ccccc1,-14.2%
9,O=C1CC(C2OCOC3COCOC32)CC(=O)N1 (stereo not given),-7.15%
10,O=C(CCl)Nc1ccc(O)c2ccccc12,7.45%
11,CCN(CC)CCCNc1cc(O)cc2cccnc12,26.6%
12,CC12CC3CC(C)(C1)CC(N=[N+]=[N-])(C3)C2,-12.1%
13,C=C1C(=O)O[C@H]2/C=C(/C)C3=CC(=O)[C@@](C)(C[C@@H](OC(=O)/C(C)=C\C)C12)O3 (stereo not given in full),81.2% (active)
14,CSC1(C)C(=O)Nc2cc(C(F)(F)F)ccc21 (stereo not given),1.65%
15,O=C1CC2C(=O)N(Cc3ccccc3)C(=O)C2C(=O)N1 (stereo not given),-5.3%
16,COc1ccc(N2CCN(CC(O)COc3ccc(Cl)cc3)CC2)cc1 (stereo not given),75% (active)
17,CC(C)=Cc1cc(C(=O)Nc2ccc(Cl)c(Cl)c2)nc(N)n1,-10.6%
18,Cc1cc(C)c2c(=O)c3c(oc2c1)O[C@@](C)(CO)C[C@@H]3c1ccccc1,2.3%
19,COc1ccc(C2=C/C(=C/c3cccs3)C(=O)O2)cc1,-0.15%
20,N#CC(=C1c2ccccc2-c2ccccc21)c1ccccc1,-2.35%

row,SMILES,growth inhibition
1,Cc1ccccc1NC(=O)NN,-31.4%
2,CCC(C)N(C(C)=O)C(C)CC (stereo not given),-13.4%
3,CC(C)(Oc1ccc(Cl)cc1)C(=O)NC1CC(C)(C)N(O)C(C)(C)C1,-13.2%
4,c1ccc(N=C2N=c3ccccc3=C2c2c(Nc3ccccc3)[nH]c3ccccc23)cc1,-4.35%
5,CC(C)N(CC(=O)NC(=O)c1ccccc1)Cc1ccccc1,-1.95%
6,Nc1nc2c(nc(OCc3ccccc3)n2C2OC(CO)C(O)C2O)c(=O)[nH]1 (stereo not given),2.65%
7,Clc1cnnc(Cl)c1N/N=C/c1ccco1,13%
8,COc1ccc(C(=O)O/N=C2/CCC/C2=C\c2ccccc2)cc1,33.6%
9,COC(=O)c1nnn(-c2c(C)cccc2C(C)C)c1C(=O)c1ccccc1,-2.15%
10,O=C1O[C@@H](c2ccccc2)C[C@@H]1CN1CCOCC1,22.7%
11,Cc1ccc2c(c1)C(C(C)C)CCC2(C)C (stereo not given),2.95%
12,CC1(O)c2ccccc2-c2nc3ccccc3nc21 (stereo not given),-16.4%
13,Nc1cccc(=O)[nH]1,-0.05%
14,CCCCc1c2c(nc3c1CCC/C3=C\c1ccccc1)C(=O)CCC2,3.2%
15,Cn1ncc2c(=S)nc[nH]c21,-2.5%
16,CCC1(C(Cl)(Cl)Cl)C=CC(=O)C=C1,-1.85%
17,O=C(O)C1OC1(c1ccccc1Cl)c1ccccc1Cl (stereo not given),7.8%
18,O=S(=O)(CS(=O)(=O)c1ccccc1Br)c1ccccc1Br,-16%
19,Cc1nc2c(Cl)cc(Cl)cc2c(Cl)c1CCCl,49.5%
20,CC(C)CCCC(C)C1CCC2C3CC=C4CC(OC5CCC6(C)C(=CCC7C6CCC6(C)C(C(C)CCCC(C)C)CCC76)C5)CCC4(C)C3CCC12C (stereo not given),-17.1%
